A number with no mark means an inactive call. Results filed as inconclusive are left out. A call without a number means that no potency is given here. Activity calls are given as the source filed them. Calls follow the shape of the dose curve; as a rule, active = well fitted curve in the direction sought with a large enough effect; inconclusive = small, poorly fitted or top-dose-only effect, or another doubt; inactive = no such curve, though single readings can be large; an effect the other way counts as inactive or inconclusive. Where a SMILES comes first, the peptide text is derived from it. [ ]: non-standard residue; d: D form. pGlu = O=C1CC[C@@H](C(=O)O)N1; Thz = O=C(O)[C@@H]1CSCN1
How the values were obtained:
[1] = Primary redox qHTS assay for identification of artifact compounds. (AID 1845223); settings: Amplex Red/HRP redox cycling with DTT, fluorescence; series mostly up to 53.8 µM
How it was run: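 Amplex Red (25 uM) and HRP (250 mU/mL) in HBSS, with compounds for 15 min, then 250 uM DTT for 30 min, room temperature, dark. Fluorescence 525/598 nm read; normalized to DMSO and 10 uM DA3003; Hill fit.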

[2] = target: Cytochrome P450 3A4 (Homo sapiens) (UniProt P08684); assay: qHTS for inhibitors of CYP3A4 against the NCATS DSHEA and TCM libraries (AID 1919971); settings: recombinant CYP3A4 enzyme activity, luminescence qHTS; series mostly up to 34.1 µM;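 also: inhibition lowers luminescence from luciferin made by CYP3A4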
Cytochrome P450 3A4 (Homo sapiens), sequence (P08684 whole entry, looked up): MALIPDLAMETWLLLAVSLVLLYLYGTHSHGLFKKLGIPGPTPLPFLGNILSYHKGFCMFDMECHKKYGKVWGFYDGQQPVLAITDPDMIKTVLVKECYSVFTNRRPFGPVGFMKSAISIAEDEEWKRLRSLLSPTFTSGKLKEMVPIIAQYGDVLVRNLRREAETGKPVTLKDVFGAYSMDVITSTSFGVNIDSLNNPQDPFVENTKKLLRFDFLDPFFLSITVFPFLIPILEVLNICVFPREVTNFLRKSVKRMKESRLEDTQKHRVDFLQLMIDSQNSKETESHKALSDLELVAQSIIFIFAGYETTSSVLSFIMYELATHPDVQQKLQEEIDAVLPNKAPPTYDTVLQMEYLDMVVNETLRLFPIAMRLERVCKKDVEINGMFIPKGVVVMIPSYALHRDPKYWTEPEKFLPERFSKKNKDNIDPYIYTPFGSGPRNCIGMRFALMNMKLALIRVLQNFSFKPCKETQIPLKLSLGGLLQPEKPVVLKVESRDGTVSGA
How it was run: (§1)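 Light output from converted D-luciferin reports remaining CYP activity. Compounds preincubate with enzyme and substrate for 15 min; NADPH regeneration (1x final) runs the reaction for 30-45 min.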

[3] = target: Cytochrome P450 2D6 (Homo sapiens) (UniProt P10635); assay: qHTS for inhibitors of CYP2D6 against the NCATS DSHEA and TCM libraries (AID 1919972); settings: CYP2D6 enzymatic inhibition, luminescence qHTS; series mostly up to 34.1 µM
Cytochrome P450 2D6 (Homo sapiens), sequence (P10635 whole entry, looked up): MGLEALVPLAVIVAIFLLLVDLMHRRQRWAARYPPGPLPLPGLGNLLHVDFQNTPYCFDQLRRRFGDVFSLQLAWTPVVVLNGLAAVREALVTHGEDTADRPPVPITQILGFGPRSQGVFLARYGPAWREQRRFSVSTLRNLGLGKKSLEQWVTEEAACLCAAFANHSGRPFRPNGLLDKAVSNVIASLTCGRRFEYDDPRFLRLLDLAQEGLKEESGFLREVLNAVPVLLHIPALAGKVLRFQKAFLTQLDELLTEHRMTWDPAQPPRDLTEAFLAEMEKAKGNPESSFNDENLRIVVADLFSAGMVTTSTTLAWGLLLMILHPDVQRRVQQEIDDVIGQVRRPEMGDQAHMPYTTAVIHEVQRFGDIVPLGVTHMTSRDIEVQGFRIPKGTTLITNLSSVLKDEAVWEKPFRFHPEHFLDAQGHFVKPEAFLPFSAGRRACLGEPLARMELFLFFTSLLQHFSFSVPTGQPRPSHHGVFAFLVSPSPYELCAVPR
Source text: Assay Development and Screening Technology Laboratory (ADST)
National Center for Advancing Translational Sciences (NCATS), Rockville, MD
National Institute of Health (NIH), Bethesda, Maryland
Dietary Supplements and Natural Products have minor oversight of their safety and efficacy. We assembled a collection of Dietary Supplements and Natural Products (DSNP) as well as Traditional Chinese Medicinal (TCM) Plant extracts, which were screened against an in vitro panel of assays, including a liver cytochrome p450 enzyme panel, CAR/PXR signaling pathways, and P-gp transporter assays, to assess their activity. This pipeline facilitated the interrogation of Natural Product-Drug Interaction (NaPDI) through prominent metabolizing pathways. In addition, we compared the activity profiles of the DSNP/TCM substances with those of an approved drug collection. Many of the approved drugs have well-annotated mechanisms of action (MOA) while the MOAs for most of the DSNP and TCM samples remain unknown. […] Overall, we highlight four significant bioactivity profiles (measured by p-values) as examples of this prediction. […] To profile potential P-gp activity, a differential cell viability was measured against two cell lines: a parental KB-3-1 human cervical adenocarcinoma cell line and the drug-resistant subline KB-8-5-11 that overexpresses P-gp. […]
9; Read; Luminescence; ViewLux plate reader. […]

[4] = target: Cytochrome P450 2C19 (Homo sapiens) (UniProt P33261); assay: qHTS for inhibitors of CYP2C19 against the NCATS DSHEA and TCM libraries (AID 1919974); settings: CYP2C19 enzyme inhibition, luminescence qHTS;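 also: luminescence from luciferin released by CYP2C19 oxidation of a pro-luciferin substrate; potency is read from the fitted curve at half-maximal effect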
Cytochrome P450 2C19 (Homo sapiens), sequence (P33261 whole entry, looked up): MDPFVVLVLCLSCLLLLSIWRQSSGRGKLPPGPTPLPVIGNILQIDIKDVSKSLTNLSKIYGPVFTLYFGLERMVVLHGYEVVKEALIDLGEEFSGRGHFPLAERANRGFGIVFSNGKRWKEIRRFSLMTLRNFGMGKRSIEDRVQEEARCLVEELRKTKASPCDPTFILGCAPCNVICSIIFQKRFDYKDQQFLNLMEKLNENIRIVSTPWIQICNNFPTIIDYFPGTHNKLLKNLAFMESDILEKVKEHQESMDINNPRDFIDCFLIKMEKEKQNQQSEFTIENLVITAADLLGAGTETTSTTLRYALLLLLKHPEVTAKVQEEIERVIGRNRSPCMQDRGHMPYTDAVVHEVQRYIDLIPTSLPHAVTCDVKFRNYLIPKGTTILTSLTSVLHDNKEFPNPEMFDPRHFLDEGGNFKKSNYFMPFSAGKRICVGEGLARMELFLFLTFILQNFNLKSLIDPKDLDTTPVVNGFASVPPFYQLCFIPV
How it was run: as §1

[5] = KB-3-1 P-gp reporter qHTS against the NCATS DSHEA and TCM libraries (AID 1919975); settings: KB-3-1 parental cells, CellTiter-Glo luminescence viability, 72 h; series mostly up to 26.1 µM
How it was run: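 Parental KB-3-1 human cervical adenocarcinoma cells (500 cells/well, DMEM + 10% FBS) were treated with substances for ~72 h at 37C; viability was read by CellTiter-Glo luminescence.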

[6] = qHTS Counterscreen for compound interference against the NCATS DSHEA and TCM libraries (AID 1919978); settings: firefly luciferase detection reagent interference, luminescence
How it was run: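 D-luciferin (1 uM final) or 100 mM potassium phosphate buffer alone was preincubated 15 min at RT with compounds (19.5 nM to 39.8 uM final). Luciferin detection reagent was then added and luminescence read after 30 min at RT.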

[7] = Dual reporter qHTS for agonist of Pregnane X Receptor (hPXR) against the NCATS DSHEA and TCM libraries: Fluorescence readout (AID 1920058); settings: PXR dual reporter cells; series mostly up to 40 µM
How it was run: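 Measures viability of the PXR reporter HepG2 line by protease-substrate fluorescence (405/540 nm), taken 1 h after CellTiter-Fluor addition. Substances are tested as concentration series over a ~24 h exposure, with rifampicin as agonist control.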

[8] = target: Nuclear receptor subfamily 1 group I member 2 (Homo sapiens) (UniProt O75469); assay: Dual reporter qHTS for agonist of Pregnane X Receptor (hPXR) against the NCATS DSHEA and TCM libraries: Luminescence readout (AID 1920059); settings: hPXR dual reporter cells, luciferase luminescence agonist; series mostly up to 40 µM
Nuclear receptor subfamily 1 group I member 2 (Homo sapiens), sequence (O75469 whole entry, looked up): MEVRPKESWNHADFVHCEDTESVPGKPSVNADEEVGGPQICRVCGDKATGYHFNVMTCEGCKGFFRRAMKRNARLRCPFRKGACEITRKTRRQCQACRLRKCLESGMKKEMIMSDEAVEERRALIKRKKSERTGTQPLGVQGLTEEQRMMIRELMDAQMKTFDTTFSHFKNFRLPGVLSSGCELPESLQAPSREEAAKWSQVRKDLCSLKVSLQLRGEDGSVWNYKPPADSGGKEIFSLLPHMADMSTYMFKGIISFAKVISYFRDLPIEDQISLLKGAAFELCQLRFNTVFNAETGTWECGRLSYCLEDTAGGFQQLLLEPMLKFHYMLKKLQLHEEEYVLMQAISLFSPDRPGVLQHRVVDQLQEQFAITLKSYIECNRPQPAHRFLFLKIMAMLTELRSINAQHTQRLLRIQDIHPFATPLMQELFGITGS
How it was run: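 hPXR-Luc HepG2 cells, 2000/well in 5% charcoal-stripped FBS medium, attached 5 h, then exposed 24 h at 37C to compounds. Viability by CellTiter-Fluor, then luciferase luminescence with ONE-Glo.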

[9] = target: Nuclear receptor subfamily 1 group I member 2 (Homo sapiens) (UniProt O75469); assay: Dual reporter qHTS for antagonist of Pregnane X Receptor (hPXR) against the NCATS DSHEA and TCM libraries: Luminescence Readout (AID 1920060); settings: hPXR dual reporter cells, luciferase luminescence, antagonist mode; series mostly up to 40 µM
How it was run: (§2)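 Rifampicin-stimulated (2 uM final) hPXR-luciferase HepG2 cells were treated for 24 h with DSNP/TCM substances. Viability came from CellTiter-Fluor fluorescence, reporter activity from ONE-Glo luminescence.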

[10] = Dual reporter qHTS for antagonist of Pregnane X Receptor (hPXR) against the NCATS DSHEA and TCM libraries: Fluorescence Readout (AID 1920061); settings: PXR dual reporter cells, antagonist mode; series mostly up to 40 µM
How it was run: as §2

With `CC(=O)SCC(CC(=O)c1ccc(C)cc1)C(=O)O` (stereo not drawn) the outcome [1] was “inactive”.
With `O=[N+]([O-])c1ccc(CNc2nc(NCc3cccc(C(F)(F)F)c3)nc3nc[nH]c23)cc1` the outcome [1] was “inactive”.
For `CCCCN(CC)c1nc(C)nc2c1c(C)cn2-c1c(C)cc(C)cc1C`, the outcome [1] was “inactive”.
With `CCNc1nc2c(ncn2[C@H]2C[C@H](O)[C@@H](CO)O2)c(=O)[nH]1` the outcome [1] was “inactive”.
With `COc1cc(/C=C/C(=O)N2CCN(CC(=O)N3CCCC3)CC2)cc(OC)c1OC` the outcome [1] was “inactive”.
For `O=C1CC[C@@H](C(=O)N2CSC[C@H]2C(=O)O)N1` ([pGlu]-[Thz]-OH), the outcome [1] was “inactive”.
For `O=C(O)CC1CC(c2ccccc2)=NO1` (stereo not drawn), the outcome [1] was “inactive”.
For `O=C(O)c1cc(O)c(O)c(O)c1`, the outcome [2] was “inactive”, the outcome [3] was “inactive” and the Potency [4] was 3.55 µM (active). The outcome [5] was “inactive”, the max response [6] was -2.87% and the outcome [7] was “inactive”. For the same compound, the outcome [8] was “inactive”, the outcome [9] was “inactive” and the outcome [10] was “inactive”.
In the case of `C/C(=N\O)c1ccc(OCC(=O)N2CCCCC2)cc1`, the outcome [1] is reported as “inactive”.
With `CS(=O)(=O)c1ccc(-n2nc(C(F)(F)F)cc2-c2ccc(F)cc2)cc1` the outcome [1] was “inactive”.
With `O=C(O)[C@H](CC(=O)N1C[C@H]2CCCC[C@H]2C1)Cc1ccccc1` the outcome [1] was “inactive”.
In the case of `O=C(Nc1ccc2c(c1)CCN(Cc1ncn[nH]1)C2)c1ccccc1-c1ccc(C(F)(F)F)cc1`, the outcome [1] is reported as “inactive”.
With `C[C@H](O)[C@H](O)[C@H]1CNc2nc(N)[nH]c(=O)c2N1` the outcome [1] was “inactive”.
In the case of `NS(=O)(=O)c1ccc(-n2nc(C(F)(F)F)cc2-c2ccc(Cl)cc2)cc1`, the outcome [1] is reported as “inactive”.
In the case of `CC1(C)S[C@@H]2[C@H](NC(=O)[C@H](N)c3ccc(O)cc3)C(=O)N2[C@H]1C(=O)O`, the outcome [1] is reported as “inactive”.
For `Cc1ccc2c(n1)Oc1ccc(C(C)C(=O)OCC(=O)N(C)C)cc1C2` (stereo not drawn), the outcome [1] was “inactive”.
For `Fc1ccc2[nH]c(CN3CCN(c4ccccn4)CC3)cc2c1`, the outcome [1] was “inactive”.
For `CC1(C)[C@@H](O[C@H]2O[C@H](C(=O)O)[C@@H](O)[C@H](O)[C@H]2O[C@@H]2O[C@H](C(=O)O)[C@@H](O)[C@H](O)[C@H]2O)CC[C@]2(C)[C@H]3C(=O)C=C4[C@@H]5C[C@@](C)(C(=O)O)CC[C@]5(C)CC[C@@]4(C)[C@]3(C)CC[C@@H]12`, the outcome [1] was “inactive”.
With `COc1ccc(/C=C/C(=O)Nc2ccccc2C(=O)O)cc1OC` the outcome [1] was “inactive”.
With `CN1[C@@H]2CC[C@H]1CC(OC(=O)C(CO)c1ccccc1)C2` (stereo partly drawn) the outcome [1] was “inactive”.
With `CCNC(=O)[C@H]1O[C@@H](n2cnc3c(N)nc(NCCc4ccc(CCC(=O)O)cc4)nc32)[C@H](O)[C@@H]1O` the outcome [1] was “inactive”.
In the case of `CC(=O)c1ccc(OCC(=O)N2CCCCC2)cc1`, the outcome [1] is reported as “inactive”.
In the case of `O=C(O)Cc1cccc(-c2cc(CCCCCCc3ccc(O[C@H]4O[C@H](CO)[C@@H](O)[C@H](O)[C@@H]4O)c(-c4cccc(CC(=O)O)c4)c3)ccc2O[C@H]2O[C@H](CO)[C@@H](O)[C@H](O)[C@@H]2O)c1`, the redox activity (% of DA3003) [1] is reported as 1.45% [at 0.461 µM].
For `CC1(C)[C@@H](O)CC[C@]2(C)[C@H]3C(=O)C=C4[C@@H]5C[C@@](C)(C(=O)O)CC[C@]5(C)CC[C@@]4(C)[C@]3(C)CC[C@@H]12`, the outcome [1] was “inactive”.
For `CC(C(=O)O)c1ccc2c(c1)[nH]c1ccc(Cl)cc12` (stereo not drawn), the outcome [1] was “inactive”.
For `COC(=O)C1=C(C)NC(C)=C(C(=O)OC)C1c1cccc(NC(=O)NCCCN2CCC(c3cccc(OC)c3)CC2)c1`, the outcome [1] was “inactive”.
In the case of `CCCCCCCCCCCCCCCCCC(=O)O`, the outcome [5] is reported as “inactive”, the max response [6] is reported as 4.77% and the outcome [7] is reported as “inactive”. The outcome [8] was “inactive”, the outcome [9] was “inactive” and the outcome [10] was “inactive”.
With `C[S+](CC[C@H](N)C(=O)O)C[C@H]1O[C@@H](n2cnc3c(N)ncnc32)[C@H](O)[C@@H]1O` (stereo partly drawn) the outcome [2] was “inactive”, the outcome [3] was “inactive” and the Potency [4] was 3.98 µM (active). The outcome [5] was “inactive”, the max response [6] was -4.63% and the outcome [7] was “inactive”. For the same compound, the outcome [9] was “inactive” and the outcome [10] was “inactive”.
For `COc1cc(CNC(=O)CCCC/C=C/C(C)C)ccc1O`, the outcome [1] was “inactive”.
For `O=C(Nc1ccc2[nH]ncc2c1)C1CCC1`, the outcome [1] was “inactive”.
With `CC(=O)O[C@H]1C[C@@]2(C)[C@@H](C[C@@H](O)[C@H]3[C@@]4(C)CC[C@@H](O)[C@@H](C)[C@@H]4CC[C@@]32C)/C1=C(\CCC=C(C)C)C(=O)O` the outcome [1] was “inactive”.
In the case of `CCN(CC)CCCCNc1ncc2cc(-c3c(Cl)cccc3Cl)c(NC(=O)NC(C)(C)C)nc2n1`, the outcome [1] is reported as “inactive”.
For `CN1[C@@H]2CC[C@H]1CC(OC(c1ccccc1)c1ccccc1)C2` (stereo partly drawn), the outcome [1] was “inactive”.
